Vaccinia Venus = qHTS for Stage-Specific Inhibitors of Vaccinia Orthopoxvirus: Venus Reporter Primary qHTS. Vaccinia virus Venus reporter expression, fluorescence. actives 0.46% (n = 330,000). Potency, µM (series often up to 36.5 µM), usual class: inhibitors; calls by dose curve; tested in A549 cells; further: nearly all actives have a fitted effect of over 30% in size
Shiga inhibitor = A qHTS for Small Molecule Inhibitors of Shiga Toxin; Vero cells, Shiga toxin protein synthesis inhibition reporter; inhibition, % at 38.7 µM; actives 9.2% (n = 290,000); AID 2315, 2010; in the data active means inhibition mostly above about 28%, no sharp cut-off; inactive means mostly below about 43%
Marburg entry inh = qHTS for inhibitors of binding or entry into cells for Marburg Virus | actives 1.8% (n = 300,000) | Marburg virus pseudotyped entry inhibition, cell reporter | AID 540276, 2011 | Potency, µM (highest dose often 37.8 µM), actives largely listed as inhibitors; calls by dose curve; tested in HEK293 cells
Vaccinia mCherry = qHTS for Stage-Specific Inhibitors of Vaccinia Orthopoxvirus: mCherry Reporter Primary qHTS; Vaccinia virus mCherry reporter infection, fluorescence; Potency, µM (series often up to 36.5 µM), actives largely listed as inhibitors; actives 0.63% (n = 310,000); calls by dose curve; tested in A549 cells; further: nearly all actives have a fitted effect of over 35% in size
Cycloheximide cs = Cycloheximide Counterscreen for Small Molecule Inhibitors of Shiga Toxin; cell reporter, cycloheximide protein synthesis inhibition counterscreen; max response, %; actives 12% (n = 300,000); AID 2314, 2010; in the data active means max response mostly above about 13%, no sharp cut-off; inactive means mostly below about 14%; further: read at 38.3 µM for the half of the compounds with a filed dose
LASV entry inh = qHTS for Inhibitors of binding or entry into cells for Lassa Virus | Lassa virus pseudotype entry inhibition, cell reporter | Potency, µM (titrated, usually from 37.9 µM), most hits filed as inhibitors | actives 1.2% (n = 300,000); calls by dose curve; tested in HEK293 cells; further: nearly all actives have a fitted effect of over 50% in size
A number is an active result; i = inactive; ? = inconclusive; nt = not tested or not shown; + = active, no number; ! = not active in a repeat; [ ] = another dose, or the depositor's remark. The sample as a whole holds a higher share of hits than the screen did.

SMILES | Vaccinia Venus | Shiga inhibitor | Marburg entry inh | Vaccinia mCherry | Cycloheximide cs | LASV entry inh
COc1ccc(S(=O)(=O)N2CCCC(C(=O)NCc3ccccn3)C2)cc1 (configuration not stated) | i | i | i | nt | i | i
Cc1ccc(Nc2nc(-c3ccccc3)nc3ccccc23)cc1 | i | nt | nt | i | nt | i
Cc1ccc(C(=O)NC(=S)Nc2ccc(NC(=O)c3cccc(Cl)c3)cc2)cc1 | i | i | 1.3µM | i | i | 2.3µM
COc1ccccc1CCC(=O)OCC(=O)Nc1cccc(S(=O)(=O)N2CCOCC2)c1 | i | nt | i | i | nt | i
COc1ccccc1CNc1ncnc2nc[nH]c12 | ? | i | i | 3.5µM! | i | i
CCCOc1ccc(N2CC(C(=O)Nc3ccccc3C(=O)NC)CC2=O)cc1 (configuration not stated) | i | i | i | i | i | i
CC(C)(C)OC(=O)N1CCC(c2c(C(=O)Nc3ccc4c(c3)OCCO4)cnn2-c2ccccc2)CC1 | i | nt | nt | i | nt | i
CC(SCc1ccccc1)C(=O)Nc1ccccc1Br (configuration not stated) | i | nt | i | i | 42 | ?
N#CCSc1nc2ccccc2c2nc3ccccc3n12 | i | + | ? | ? | i | i
Cc1ccc(-c2nnc(SCC(=O)Nc3nccs3)n2N)cc1 | nt | 43.5 | i | nt | 29.9 | i
COc1ccc(C(=O)CC(=O)C(=O)Nc2cccc(C(C)=O)c2)cc1 | i | i | i | i | 17 | i
COc1cc(CNC(C)c2ccccc2)cc(Br)c1OCc1ccccc1 (configuration not stated) | ? | i | 7.9µM | i | i | ?
CCC(/C=N/NC(=O)c1ccccc1F)CC | i | i | i | i | i | nt
O=C(Nc1cccc2ccccc12)c1ccc(Cn2cc(Cl)cn2)cc1 | i | i | ? | nt | i | i
O=C(C1CC1)N1CCC(c2nc(-c3ccc(S(=O)(=O)N4CCCC4)cc3)no2)CC1 | i | i | i | i | i | i
Cc1ccc(C)c(NC(=O)CCCN2C(=O)COc3ccc(C)cc32)c1 | i | nt | i | i | nt | i
Cc1cc(C(=O)Nc2ccccc2)oc(=O)c1 | i | 45 | i | i | 48 | ?
CCCN1C2CCCC1CC(NC(=O)c1ccc(C(C)(C)C)cc1)C2 (configuration not stated) | nt | i | nt | nt | 12.6 | nt
CCc1ccc(-c2nc(SCC(=O)N3CCOCC3)n[nH]2)cc1 | i | 29 | i | i | 11 | i
C/C(CC(=O)Nc1cccc(C(F)(F)F)c1)=N\NC(=O)c1ccncc1 | i | i | i | i | i | nt
O=C(N/N=C/c1cccs1)c1ccccn1 | i | 111 | i | i | 33 | i
O=C(c1ccccc1)N1CCN(C(=O)c2cc3ccccc3oc2=O)CC1 | i | i | i | i | i | nt
COc1cc(/C=N/NC(=O)c2ccoc2C)cc(OC)c1O | i | 83 | i | i | 47 | ?
COc1ccc(Oc2nnc(C)c3ccccc23)cc1 | i | i | ? | ? | 46.5 | ?
CCCOc1c(Br)cc(C(=O)OCC(=O)NC2CC2)cc1OC | i | nt | i | i | nt | i
SMILES | Vaccinia Venus | Shiga inhibitor | Marburg entry inh | Vaccinia mCherry | Cycloheximide cs | LASV entry inh
O=C(N/N=C/c1ccc(Cl)s1)C(O)c1ccccc1 (configuration not stated) | nt | i | nt | nt | i | nt
CN1CCc2c(OCC(=O)N3N=C(c4cccs4)CC3c3ccc(F)cc3)cccc2C1=O (configuration not stated) | i | i | ? | i | i | i
CC(C)(C)NC(=O)CSc1ncnc2c1nnn2Cc1ccccc1Cl | i | i | ? | i | i | 18µM
COc1ccc(NC(=S)N2CCN(c3ccc4c(c3)C3CCN(C(=O)OCc5ccccc5)C4C3)CC2)c(OC)c1 (configuration not stated) | i | nt | nt | i | nt | nt
COc1ccc(-c2nn(-c3ccccc3)cc2/C=N/N=C(N)N)cc1OC | ? | i | 10µM | ? | i | ?
Cc1ccc(CNC(=O)c2cccc(OCc3c(C)noc3C)c2)cc1 | i | i | i | nt | i | i
Cc1cc(-c2nnc(CCC(=O)NCc3cc(F)cc(C(F)(F)F)c3)o2)no1 | i | i | i | i | 25.0 | i
CCCCNC(=O)[C@@H]1CC=C[C@@H]2CCN(Cc3ccc(OC)c(OC)c3)C(=O)[C@@H]21 | i | nt | nt | i | nt | nt
O=[N+]([O-])c1cc(/C=N\Nc2ccccn2)ccc1Cl | nt | i | nt | nt | i | nt
Cc1nn(CC2CCCCC2)c(N)c1-c1ccccc1 | i | 64.5 | i | nt | 44.1 | i
CN(C)S(=O)(=O)c1cccc(NC(=O)c2ccc(S(=O)(=O)N3CCCC3)cc2)c1 | i | nt | i | i | nt | i
O=C(CCc1ccc(S(=O)(=O)NC2CCCCC2)cc1)Nc1ccccc1 | i | i | i | i | i | i
Cc1cccc(CSCc2ccc(C(=O)O)o2)c1 | nt | i | nt | nt | 16 | nt
COc1ccc(N=Nc2nc3ccc(Br)cc3n2C)cc1 | i | 70.0 | ? | i | 40.3 | i

Assay outcomes as filed in PubChem BioAssay.
